Laboratory results: PubChem BioAssay AID1159580 (chemical genetic matrix, 2015)
The campaign covered roughly 5,500 compounds. About 2,000 (36%) were called active. Roughly 18% stayed inconclusive and do not appear here. Cut-off read from the data, not from the text of the source: active = normalized growth mostly below about 0.91 (no sharp cut-off); inconclusive = no clear call, values can overlap the other calls; inactive = mostly above about 0.92. The list shows a part of the results.

Test: chemical genetic growth profiling, strain panel (AID 1159580);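 note: tested at 20 µM; growth read once vehicle control cultures reached saturation at 30 °C; 1 = growth at the plate median or of vehicle wells; lower values mean less growth of the strain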
Details: growth OD

Measured: normalized growth

O=C(/C=C/c1ccc(O)c(O)c1)O[C@@H]1C[C@](O)(C(=O)O)C[C@@H](O)[C@H]1O
inactive: S. cerevisiae deletion strains, locus YKL009W, strain mrt4, hits give low values 1.04 | S. cerevisiae deletion strains, locus YKL068W, hits give low values 1.01 | S. cerevisiae deletion strains, locus YKL085W, strain MDH1 (second series), hits give low values 1 | S. cerevisiae deletion strains, locus YKL085W, strain MDH1, hits give low values 1 | S. cerevisiae deletion strains, locus YKL160W, strain elf1, hits give low values 1.03 | S. cerevisiae deletion strains, locus YKR001C, strain vps1, hits give low values 1.03 | S. cerevisiae deletion strains, locus YKR026C, strain gcn3, hits give low values 0.973 | S. cerevisiae deletion strains, locus YKR091W, strain srl3, hits give low values 0.992 | S. cerevisiae deletion strains, locus YLL001W, strain dnm1, hits give low values 0.99 | S. cerevisiae deletion strains, locus YLL026W, hits give low values 0.985 | S. cerevisiae deletion strains, locus YLL041C, strain sdh2, hits give low values 0.974 | S. cerevisiae deletion strains, locus YLR027C, strain aat2, hits give low values 0.999 | S. cerevisiae deletion strains, locus YLR039C, strain RIC1, hits give low values 1.05 | S. cerevisiae deletion strains, locus YLR058C, strain SHM2, hits give low values 1.01 | S. cerevisiae deletion strains, locus YLR102C, strain apc9, hits give low values 1.01 | S. cerevisiae deletion strains, locus YLR113W, strain HOG1, hits give low values 1 | S. cerevisiae deletion strains, locus YLR221C, strain rsa3, hits give low values 0.972 | S. cerevisiae deletion strains, locus YLR258W, strain gsy2, hits give low values 0.985 | S. cerevisiae deletion strains, locus YLR262C, strain YPT6 (second series), hits give low values 0.996 | S. cerevisiae deletion strains, locus YLR262C, strain YPT6, hits give low values 1.11 | S. cerevisiae deletion strains, locus YLR268W, strain sec22, hits give low values 1.05 | S. cerevisiae deletion strains, locus YLR320W, strain mms22, hits give low values 0.969 | S. cerevisiae deletion strains, locus YLR330W, strain CHS5, hits give low values 1.01 | S. cerevisiae deletion strains, locus YLR342W, strain FKS1 (second series), hits give low values 0.998 | S. cerevisiae deletion strains, locus YLR342W, strain FKS1, hits give low values 0.988 | S. cerevisiae deletion strains, locus YLR357W, strain rsc2, hits give low values 1 | S. cerevisiae deletion strains, locus YLR370C, strain arc18, hits give low values 0.986 | S. cerevisiae deletion strains, locus YLR371W, strain rom2, hits give low values 1.01 | S. cerevisiae deletion strains, locus YLR384C, strain iki3, hits give low values 0.96 | S. cerevisiae deletion strains, locus YLR418C, strain cdc73, hits give low values 0.992 | S. cerevisiae deletion strains, locus YML016C, strain PPZ1, hits give low values 1 | S. cerevisiae deletion strains, locus YML032C, strain rad52, hits give low values 0.999 | S. cerevisiae deletion strains, locus YML120C, strain ndi1, hits give low values 0.993 | S. cerevisiae deletion strains, locus YML124C, strain tub3, hits give low values 1.01 | S. cerevisiae deletion strains, locus YMR058W, strain fet3, hits give low values 0.978 | S. cerevisiae deletion strains, locus YMR078C, strain ctf18, hits give low values 1.02 | S. cerevisiae deletion strains, locus YMR125W, strain sto1, hits give low values 0.99 | S. cerevisiae deletion strains, locus YMR129W, hits give low values 0.991 | S. cerevisiae deletion strains, locus YMR205C, strain PFK2, hits give low values 1.03 | S. cerevisiae deletion strains, locus YMR223W, strain ubp8, hits give low values 1 | S. cerevisiae deletion strains, locus YMR231W, strain pep5, hits give low values 0.971 | S. cerevisiae deletion strains, locus YMR263W, strain SAP30, hits give low values 1.01 | S. cerevisiae deletion strains, locus YMR307W, strain GAS1, hits give low values 0.959 | S. cerevisiae deletion strains, locus YNL067W, strain RPL9B, hits give low values 1.04 | S. cerevisiae deletion strains, locus YNL071W, strain lat1, hits give low values 0.987 | S. cerevisiae deletion strains, locus YNL128W, strain TEP1, hits give low values 1.04 | S. cerevisiae deletion strains, locus YNL153C, strain GIM3, hits give low values 1.02 | S. cerevisiae deletion strains, locus YNL183C, strain NPR1, hits give low values 0.957 | S. cerevisiae deletion strains, locus YNL209W, strain ssb2, hits give low values 0.991 | S. cerevisiae deletion strains, locus YNL233W, strain BNI4, hits give low values 1.02 | S. cerevisiae deletion strains, locus YNL248C, strain rpa49, hits give low values 0.982 | S. cerevisiae deletion strains, locus YNL250W, strain rad50, hits give low values 1.03 | S. cerevisiae deletion strains, locus YNL271C, strain bni1, hits give low values 1.01 | S. cerevisiae deletion strains, locus YNL298W, strain CLA4, hits give low values 1.02 | S. cerevisiae deletion strains, locus YNL307C, strain MCK1, hits give low values 1.02 | S. cerevisiae deletion strains, locus YNL322C, strain KRE1 (second series), hits give low values 0.976 | S. cerevisiae deletion strains, locus YNL322C, strain KRE1, hits give low values 1 | S. cerevisiae deletion strains, locus YNR049C, strain mso1, hits give low values 0.973 | S. cerevisiae deletion strains, locus YNR052C, strain pop2, hits give low values 1.01 | S. cerevisiae deletion strains, locus YOL006C, strain TOP1, hits give low values 1.15 | S. cerevisiae deletion strains, locus YOL012C, strain htz1 0.974 | S. cerevisiae deletion strains, locus YOL147C, strain pex11, hits give low values 1.02 | S. cerevisiae deletion strains, locus YOR001W, strain rrp6, hits give low values 0.925 | S. cerevisiae deletion strains, locus YOR061W, strain CKA2, hits give low values 1.01 | S. cerevisiae deletion strains, locus YOR069W, strain VPS5, hits give low values 1.01 | S. cerevisiae deletion strains, locus YOR070C, strain gyp1, hits give low values 0.985 | S. cerevisiae deletion strains, locus YOR080W, strain dia2, hits give low values 0.983 | S. cerevisiae deletion strains, locus YOR083W, strain WHI5, hits give low values 1.04 | S. cerevisiae deletion strains, locus YOR106W, strain vam3, hits give low values 1 | S. cerevisiae deletion strains, locus YOR136W, strain idh2, hits give low values 1.03 | S. cerevisiae deletion strains, locus YOR144C, strain elg1, hits give low values 1.01 | S. cerevisiae deletion strains, locus YOR184W, strain ser1, hits give low values 1 | S. cerevisiae deletion strains, locus YOR231W, strain MKK1, hits give low values 1.02 | S. cerevisiae deletion strains, locus YOR265W, strain rbl2, hits give low values 0.999 | S. cerevisiae deletion strains, locus YOR270C, strain vph1, hits give low values 0.924 | S. cerevisiae deletion strains, locus YOR290C, strain snf2, hits give low values 1.01 | S. cerevisiae deletion strains, locus YOR316C, strain cot1, hits give low values 1.02 | S. cerevisiae deletion strains, locus YPL051W, strain arl3, hits give low values 0.999 | S. cerevisiae deletion strains, locus YPL055C, strain LGE1, hits give low values 1.03 | S. cerevisiae deletion strains, locus YPL078C, strain atp4, hits give low values 1.02 | S. cerevisiae deletion strains, locus YPL106C, strain sse1, hits give low values 0.995 | S. cerevisiae deletion strains, locus YPL240C, strain hsp82, hits give low values 0.969 | S. cerevisiae deletion strains, locus YPL256C, strain CLN2, hits give low values 1.01 | S. cerevisiae deletion strains, locus YPR119W, strain clb2, hits give low values 1.01 | S. cerevisiae deletion strains, locus YPR141C, strain kar3, hits give low values 1.01 | S. cerevisiae deletion strains, locus YPR163C, strain tif3, hits give low values 1.03 | S. cerevisiae deletion strains, locus YPR167C, strain met16, hits give low values 1.01 | S. cerevisiae deletion strains, strain wtn01, hits give low values 1.05 | S. cerevisiae strains, strain wild type, hits give low values 1.01
